Here are results for ten compounds from ChEMBL document CHEMBL4513146, “CO-ADD screening of Karazin Kharkiv National University (Ukraine) compounds”.

SMILES strings stand for the structures. Results with a measured potency or affinity are listed apart.

One test deals with Klebsiella pneumoniae. As to conditions: Concentration 32 ug.mL-1;; ASSAY_TEST Inhibition of Bacterial Growth; detection method Absorption (OD600); MEDIA CAMHB; plate type 384well; NBS; CORNING #3640; time 18 hr.
The test system of another test is Candida albicans. The note with it: Concentration 32 ug.mL-1; ASSAY_TEST Inhibition of Fungal Growth; detection method Absorption (OD530).
For the next test, the system named is Cryptococcus neoformans. As to conditions: Concentration 32 ug.mL-1; ASSAY_TEST Inhibition of Fungal Growth; detection method Resazurin; Absorption (OD600-OD570); plate type 384well; NBS; CORNING #3640.

The term Inhibition denotes the relative decrease from the control value, in per cent.

On to `COC(=O)c1ccc(NC(=O)Cn2nc3c(N4CCOCC4)nccn3c2=O)cc1`, for which the Inhibition is reported as 12.49% with Klebsiella pneumoniae, 2.39% in the test with Candida albicans and -14.01% in the test on Cryptococcus neoformans.

Consider `O=C(CCc1nnc2c3cc(-c4ccccc4)nn3ccn12)N1CCN(C(=O)c2ccco2)CC1`, for which the Inhibition in the test with Klebsiella pneumoniae is reported as 11.67%; with Candida albicans, 2.11%; in the test with Cryptococcus neoformans, -4.62%.

Regarding `CCc1ccc(N(Cc2ccccc2Cl)S(=O)(=O)c2cccn3c(C)nnc23)cc1`, the Inhibition is given as 4.84% in the test on Klebsiella pneumoniae, 5.69% in the test with Candida albicans and -4.25% with Cryptococcus neoformans.

Turning to `CCC(C)NC(=O)Cn1c(=O)c2nnc(C)n2c2ccccc21` (stereo not given), the figures for the Inhibition in the test on Klebsiella pneumoniae, in the test on Candida albicans and in the test on Cryptococcus neoformans were 11.59%, 0.05% and -11.45%, respectively.

As for `Cc1ccc(Cn2nc3c(=O)n(-c4cccc(Cl)c4C)ccn3c2=O)cc1`, the Inhibition in the test on Klebsiella pneumoniae was 10.23%; in the test with Candida albicans, 6.45%; in the test on Cryptococcus neoformans it was -17.53%.

In the case of `C=Cc1ccc(CN(c2cccc(F)c2)S(=O)(=O)c2ccc3nnc(C)n3c2)cc1`, the Inhibition is on record as 2.09% in the test on Klebsiella pneumoniae, 1.51% in the test with Candida albicans and -6.84% with Cryptococcus neoformans.

As to `O=C(CSc1nnc2c(=O)n(-c3ccccc3)ccn12)N1CCN(c2ccc(F)cc2)CC1`, the Inhibition in the test on Klebsiella pneumoniae was 13.33%; with Candida albicans, -0.45%; in the test with Cryptococcus neoformans, -26.48%.

For `O=C(Cn1nc2ccc(SCc3ccc(Cl)cc3)nn2c1=O)Nc1ccccc1C(F)(F)F`, the values for the Inhibition with Klebsiella pneumoniae, with Candida albicans and in the test on Cryptococcus neoformans were 7.36%, 1.76% and -11.3%, respectively.

`N#CCn1nc2n(CCC(=O)NC3CCCCC3)c(=O)c3ccccc3n2c1=O`: the Inhibition came to 0.53% with Klebsiella pneumoniae, 1.95% in the test on Candida albicans and 1.45% in the test on Cryptococcus neoformans.

For the compound `CC(C)Cn1c(=O)c2sccc2n2c(=O)n(CC(=O)N3CCC(Cc4ccccc4)CC3)nc12`, the Inhibition in the test on Klebsiella pneumoniae is -9.43%; with Candida albicans, 0.45%; in the test on Cryptococcus neoformans, -94.76%.
